In the supplement of paper PMC10849652:
The full data set covers some 8,800 targets. This sample favours those with a hit. About 0.5% of all pairs of compound and target were hits.

Legend:
Assay in all cases: log2 fold change, soluble protein after heating vs DMSO (PISA); higher = thermal stabilisation; K562 lysate, 10 uM; active = over 0.2 and 3.5 SD of the protein, either way, in both replicates (recomputed)
ibrutinib = compound: C=CC(=O)N1CCC[C@@H](n2nc(-c3ccc(Oc4ccccc4)cc3)c3c(N)ncnc32)C1 [ibrutinib]
Outline: (§1)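 A 30 min treatment with 10 μM compound was applied to crude K562 extract at 1 mg/mL protein in PBS pH 7.4 with 1 mM MgCl2. Heating for 3 min spanned 48°C-58°C, after which aliquots were pooled, adjusted to 0.5% NP-40 at 4°C and spun at 21,000xg for 90 min. TMTpro 16plex LC-MS/MS of the supernatant, with channel sums equalised, gave values recorded as log-two fold change in thermal stability against solvent controls, from duplicates.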

[1] = compound: CC(=O)c1cnc2ccc(-c3cc(Cl)c(O)c(Cl)c3)nc2c1N[C@H]1CC[C@H](CN(C)C)CC1
Outline: as §1

ralimetinib = compound: CC(C)(C)Cn1c(N)nc2ccc(-c3[nH]c(C(C)(C)C)nc3-c3ccc(F)cc3)nc21 [ralimetinib]
Outline: as §1

[2] = compound: CC(C)(O)CC(=O)NCCn1ccc2ncnc(Nc3ccc(Oc4cccc(C(F)(F)F)c4)c(Cl)c3)c21
Outline: as §1

[3] = compound: CC(C)C1=C2N=C(C=C(N2N=C1)NCC3=CC=CC=C3)NCCCCCCN
Outline: as §1

[4] = compound: CC1=C(C(CC(=O)N1)C2=CC=C(C=C2)C(F)(F)F)C(=O)NC3=C(C=C4C(=C3)C=NN4)F
Outline: as §1

[5] = compound: CC1=C(C2=C(C=C1)C(=O)C3=CC=CC=C3N2CCCN)C
Outline: as §1

[6] = compound: CC1=C(C=C(C=C1)NC(=O)C2=CC(=CC=C2)C(C)(C)C#N)NC3=CC4=C(C=C3)N=CN(C4=O)C
Outline: as §1

[7] = compound: CC1=C(C=C(C=C1)NC(=O)C2=CC(=CC=C2)N(C)C)NC(=O)C3=CC=C(C=C3)O
Outline: as §1

[8] = compound: CC1=CC=C(C=C1)SC2=C3C=C(SC3=CN=C2)C(=O)N
Outline: as §1

vemurafenib = compound: CCCS(=O)(=O)Nc1ccc(F)c(C(=O)c2c[nH]c3ncc(-c4ccc(Cl)cc4)cc23)c1F [vemurafenib]
Outline: as §1

[9] = compound: CCCS(=O)(=O)Nc1ccc(F)c(C(=O)c2c[nH]c3ncc(Cl)cc23)c1F
Outline: as §1

barasertib = compound: CCN(CCCOc1ccc2c(Nc3cc(CC(=O)Nc4cccc(F)c4)[nH]n3)ncnc2c1)CCOP(=O)(O)O [barasertib]
Outline: as §1

[10] = compound: CC[C@@H]1C(=O)N(C)c2cnc(Nc3ccc(C(=O)NC4CCN(C)CC4)cc3OC)nc2N1C1CCCC1
Outline: as §1

volasertib = compound: CC[C@@H]1C(=O)N(C)c2cnc(Nc3ccc(C(=O)N[C@H]4CC[C@H](N5CCN(CC6CC6)CC5)CC4)cc3OC)nc2N1C(C)C [volasertib]
Outline: as §1

[11] = compound: CCn1c(C(=O)N(C2CC2)C2CC2)cc2c3c(ncn3C)c(Nc3cc(C)n(C)n3)nc21
Outline: as §1

[12] = compound: CCn1cc(-c2ccnc3[nH]c(-c4cccc(CN(C)C)c4)cc23)c(-c2ccc(NC(=O)N(C)C)cc2)n1
Outline: as §1

[13] = compound: CN1CCC(CNc2ccc3ncc(-c4cccc(OC(F)(F)F)c4)n3n2)CC1
Outline: as §1

saracatinib = compound: CN1CCN(CCOc2cc(OC3CCOCC3)c3c(Nc4c(Cl)ccc5c4OCO5)ncnc3c2)CC1 [saracatinib]
Outline: as §1

sotrastaurin = compound: CN1CCN(c2nc(C3=C(c4c[nH]c5ccccc45)C(=O)NC3=O)c3ccccc3n2)CC1 [sotrastaurin]
Outline: as §1

Measured: log2 fold change

NADK2 (UniProt Q4G0N4)
Sequence of UniProt Q4G0N4 (Q4G0N4 whole entry, looked up): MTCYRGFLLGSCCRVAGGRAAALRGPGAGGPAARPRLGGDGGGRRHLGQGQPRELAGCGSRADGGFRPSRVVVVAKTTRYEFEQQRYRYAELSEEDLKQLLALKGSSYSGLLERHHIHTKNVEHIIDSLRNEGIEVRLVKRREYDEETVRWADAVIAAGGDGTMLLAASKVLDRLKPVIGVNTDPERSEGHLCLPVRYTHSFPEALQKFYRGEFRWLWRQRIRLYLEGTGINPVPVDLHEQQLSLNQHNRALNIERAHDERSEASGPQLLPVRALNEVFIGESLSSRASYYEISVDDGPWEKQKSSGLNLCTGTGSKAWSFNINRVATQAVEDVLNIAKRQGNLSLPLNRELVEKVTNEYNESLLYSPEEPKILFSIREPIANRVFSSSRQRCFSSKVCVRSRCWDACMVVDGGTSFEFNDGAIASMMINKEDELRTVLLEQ
inactive: ibrutinib -0.017 | [1] -0.006 | ralimetinib 0.005 | [2] -0.03 | [3] -0.02 | [4] -0.007 | [5] 0.008 | [6] 0.024 | [7] 0.023 | [8] 0.042 | vemurafenib 0.024 | [9] -0.013 | barasertib 0.034 | [10] 0.078 | volasertib 0.008 | [11] -0.016 | [12] -0.019 | [13] 0.02 | saracatinib -0.035 | sotrastaurin -0.036

NBN (UniProt O60934)
inactive: ibrutinib 0.016 | [1] -0.003 | ralimetinib 0.014 | [2] 0.01 | [3] -0.016 | [4] -0.007 | [5] -0.015 | [6] -0.021 | [7] 0.022 | [8] -0.016 | vemurafenib 0.011 | [9] 0.011 | barasertib 0.037 | [10] -0.028 | volasertib -0.019 | [11] -0.003 | [12] 0.043 | [13] -0.058 | saracatinib 0.025 | sotrastaurin 0.001

NARS2 (UniProt Q96I59)
Sequence of UniProt Q96I59 (Q96I59 whole entry, looked up): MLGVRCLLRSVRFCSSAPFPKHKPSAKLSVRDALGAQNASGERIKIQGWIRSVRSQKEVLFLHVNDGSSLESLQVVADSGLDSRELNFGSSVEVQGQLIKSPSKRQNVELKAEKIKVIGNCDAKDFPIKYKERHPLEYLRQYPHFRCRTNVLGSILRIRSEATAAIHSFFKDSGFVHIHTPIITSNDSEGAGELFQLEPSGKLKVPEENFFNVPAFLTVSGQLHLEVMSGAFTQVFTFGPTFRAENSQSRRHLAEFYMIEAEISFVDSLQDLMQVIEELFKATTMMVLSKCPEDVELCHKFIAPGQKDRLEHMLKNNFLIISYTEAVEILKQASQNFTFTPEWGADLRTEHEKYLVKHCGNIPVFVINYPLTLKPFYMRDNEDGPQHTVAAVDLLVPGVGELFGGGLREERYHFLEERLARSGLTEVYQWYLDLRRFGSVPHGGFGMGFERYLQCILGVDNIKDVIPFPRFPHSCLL
inactive: ibrutinib 0.01 | [1] 0.009 | ralimetinib 0.009 | [2] 0.003 | [3] -0.001 | [4] 0.017 | [5] -0.024 | [6] -0.007 | [7] 0.045 | [8] 0.038 | vemurafenib 0.022 | [9] 0.028 | barasertib 0 | [10] -0.025 | volasertib -0.067 | [11] 0.041 | [12] -0.091 | [13] 0.027 | saracatinib 0.001 | sotrastaurin -0.024

NGLY1 (UniProt Q96IV0)
inactive: ibrutinib 0 | [1] -0.01 | ralimetinib 0.011 | [2] -0.008 | [3] 0.03 | [4] -0.001 | [5] -0.01 | [6] -0.006 | [7] 0.017 | [8] 0 | vemurafenib 0.015 | [9] 0.01 | barasertib 0.043 | [10] -0.102 | volasertib -0.034 | [11] 0.002 | [12] 0.09 | [13] -0.02 | saracatinib 0.013 | sotrastaurin 0.024

PAXBP1 (UniProt Q9Y5B6)
inactive: ibrutinib -0.004 | [1] 0.019 | ralimetinib 0.027 | [2] -0.015 | [3] 0.006 | [4] -0.024 | [5] 0.007 | [6] -0.007 | [7] 0.077 | [8] 0.032 | vemurafenib 0.072 | [9] 0.006 | barasertib 0.07 | [10] -0.008 | volasertib -0.058 | [11] 0.042 | [12] 0.043 | [13] 0.004 | saracatinib 0.02 | sotrastaurin 0.025

NUP98 (UniProt P52948)
Sequence of UniProt P52948 (P52948 whole entry, looked up): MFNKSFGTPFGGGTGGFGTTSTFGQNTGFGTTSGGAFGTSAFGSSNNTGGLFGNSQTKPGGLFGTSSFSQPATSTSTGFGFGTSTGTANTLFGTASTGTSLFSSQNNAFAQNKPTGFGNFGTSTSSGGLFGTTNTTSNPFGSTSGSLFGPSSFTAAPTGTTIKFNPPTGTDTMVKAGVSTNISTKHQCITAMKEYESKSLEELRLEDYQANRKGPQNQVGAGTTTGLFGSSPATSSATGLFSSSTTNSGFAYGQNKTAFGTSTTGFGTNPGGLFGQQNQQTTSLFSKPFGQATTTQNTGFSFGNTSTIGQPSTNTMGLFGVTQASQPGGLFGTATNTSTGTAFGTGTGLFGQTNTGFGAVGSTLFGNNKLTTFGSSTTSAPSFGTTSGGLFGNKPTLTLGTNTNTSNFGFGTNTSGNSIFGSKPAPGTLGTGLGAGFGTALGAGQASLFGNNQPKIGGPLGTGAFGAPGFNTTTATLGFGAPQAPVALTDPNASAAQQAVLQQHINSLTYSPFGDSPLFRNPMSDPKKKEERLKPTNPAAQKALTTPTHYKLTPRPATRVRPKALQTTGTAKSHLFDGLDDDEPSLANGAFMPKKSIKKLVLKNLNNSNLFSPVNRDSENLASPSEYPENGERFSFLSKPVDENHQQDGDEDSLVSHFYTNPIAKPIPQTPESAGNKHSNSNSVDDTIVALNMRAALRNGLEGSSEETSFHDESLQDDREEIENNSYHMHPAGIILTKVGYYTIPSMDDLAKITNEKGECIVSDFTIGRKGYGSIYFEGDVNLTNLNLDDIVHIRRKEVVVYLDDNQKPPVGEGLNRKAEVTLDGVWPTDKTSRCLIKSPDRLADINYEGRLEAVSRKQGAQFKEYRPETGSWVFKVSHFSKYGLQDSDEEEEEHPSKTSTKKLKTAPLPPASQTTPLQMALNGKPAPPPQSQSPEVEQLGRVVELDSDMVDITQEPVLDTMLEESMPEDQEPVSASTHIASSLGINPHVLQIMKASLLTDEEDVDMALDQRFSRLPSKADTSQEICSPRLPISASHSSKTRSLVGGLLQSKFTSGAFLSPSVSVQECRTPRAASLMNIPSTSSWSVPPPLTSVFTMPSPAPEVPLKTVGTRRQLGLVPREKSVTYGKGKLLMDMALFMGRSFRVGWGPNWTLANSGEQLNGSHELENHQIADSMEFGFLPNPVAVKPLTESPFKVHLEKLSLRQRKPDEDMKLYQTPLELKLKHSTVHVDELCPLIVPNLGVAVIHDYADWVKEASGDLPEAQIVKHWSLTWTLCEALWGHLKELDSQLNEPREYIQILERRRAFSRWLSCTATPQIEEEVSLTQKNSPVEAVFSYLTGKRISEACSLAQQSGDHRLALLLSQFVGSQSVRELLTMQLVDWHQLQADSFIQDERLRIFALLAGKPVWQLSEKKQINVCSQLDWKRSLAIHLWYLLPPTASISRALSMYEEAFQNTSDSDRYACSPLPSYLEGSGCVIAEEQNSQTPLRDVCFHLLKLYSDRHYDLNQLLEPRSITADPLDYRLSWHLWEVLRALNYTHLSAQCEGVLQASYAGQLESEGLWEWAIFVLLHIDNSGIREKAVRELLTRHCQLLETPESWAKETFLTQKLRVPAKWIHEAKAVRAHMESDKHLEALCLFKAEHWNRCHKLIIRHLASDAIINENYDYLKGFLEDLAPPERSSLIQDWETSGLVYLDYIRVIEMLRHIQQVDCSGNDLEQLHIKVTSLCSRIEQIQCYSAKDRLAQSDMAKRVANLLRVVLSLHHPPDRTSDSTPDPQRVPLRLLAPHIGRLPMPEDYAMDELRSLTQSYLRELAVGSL
inactive: ibrutinib -0.01 | [1] 0.047 | ralimetinib 0.047 | [2] 0.022 | [3] -0.037 | [4] 0.034 | [5] 0.029 | [6] -0.022 | [7] 0.008 | [8] -0.017 | vemurafenib 0.001 | [9] 0.035 | barasertib 0.02 | [10] -0.005 | volasertib -0.071 | [11] 0.031 | [12] -0.062 | [13] 0.019 | saracatinib 0.073 | sotrastaurin -0.005

OSBPL6 isoform 5 (UniProt Q9BZF3)
inactive: ibrutinib 0.118 | [1] -0.031 | ralimetinib 0.23 | [2] -0.042 | [3] 0.098 | [4] -0.032 | [5] 0.016 | [6] 0.015 | [7] -0.013 | [8] 0.01 | vemurafenib -0.026 | [9] -0.021 | barasertib -0.015 | [10] -0.052 | volasertib -0.072 | [11] 0.015 | [12] -0.004 | [13] 0.084 | saracatinib -0.009 | sotrastaurin -0.035

NAA30 (UniProt Q147X3)
inactive: ibrutinib 0.013 | [1] -0.017 | ralimetinib 0.057 | [2] -0.037 | [3] -0.018 | [4] 0.084 | [5] -0.024 | [6] -0.045 | [7] 0.004 | [8] 0.046 | vemurafenib 0.001 | [9] 0.009 | barasertib 0.037 | [10] 0.043 | volasertib 0.012 | [11] -0.058 | [12] -0.022 | [13] 0.043 | saracatinib -0.003 | sotrastaurin 0.045

NIPSNAP3A (UniProt Q9UFN0)
Sequence of UniProt Q9UFN0 (Q9UFN0 whole entry, looked up): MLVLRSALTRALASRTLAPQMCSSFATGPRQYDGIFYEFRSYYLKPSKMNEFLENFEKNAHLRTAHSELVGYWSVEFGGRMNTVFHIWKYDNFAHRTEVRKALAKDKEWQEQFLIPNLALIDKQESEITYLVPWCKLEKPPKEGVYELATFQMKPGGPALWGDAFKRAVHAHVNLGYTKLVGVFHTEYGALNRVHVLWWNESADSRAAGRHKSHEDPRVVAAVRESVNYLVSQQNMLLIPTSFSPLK
inactive: ibrutinib -0.013 | [1] -0.014 | ralimetinib -0.016 | [2] -0.049 | [3] 0.029 | [4] 0.023 | [5] -0.021 | [6] 0.004 | [7] 0.022 | [8] -0.056 | vemurafenib -0.005 | [9] 0.018 | barasertib -0.04 | [10] 0.043 | volasertib 0.019 | [11] -0.024 | [12] 0.324 | [13] -0.213 | saracatinib -0.002 | sotrastaurin 0.021

MTA3 (UniProt Q9BTC8)
inactive: ibrutinib -0.048 | [1] -0.023 | ralimetinib 0.009 | [2] 0.062 | [3] 0.01 | [4] -0.047 | [5] 0.031 | [6] -0.053 | [7] -0.052 | [8] -0.018 | vemurafenib 0.019 | [9] 0.002 | barasertib 0.017 | [10] 0.023 | volasertib -0.022 | [11] -0.055 | [12] -0.017 | [13] -0.097 | saracatinib 0.036 | sotrastaurin -0.006

MSH6 (UniProt P52701)
inactive: ibrutinib 0.001 | [1] 0.022 | ralimetinib 0.024 | [2] 0.003 | [3] 0.027 | [4] -0.01 | [5] -0.01 | [6] -0.002 | [7] 0.057 | [8] 0.003 | vemurafenib 0.024 | [9] 0.028 | barasertib 0.021 | [10] -0.109 | volasertib -0.061 | [11] 0.044 | [12] -0.035 | [13] -0.041 | saracatinib -0.003 | sotrastaurin 0.047

NOA1 (UniProt Q8NC60)
Sequence of UniProt Q8NC60 (Q8NC60 whole entry, looked up): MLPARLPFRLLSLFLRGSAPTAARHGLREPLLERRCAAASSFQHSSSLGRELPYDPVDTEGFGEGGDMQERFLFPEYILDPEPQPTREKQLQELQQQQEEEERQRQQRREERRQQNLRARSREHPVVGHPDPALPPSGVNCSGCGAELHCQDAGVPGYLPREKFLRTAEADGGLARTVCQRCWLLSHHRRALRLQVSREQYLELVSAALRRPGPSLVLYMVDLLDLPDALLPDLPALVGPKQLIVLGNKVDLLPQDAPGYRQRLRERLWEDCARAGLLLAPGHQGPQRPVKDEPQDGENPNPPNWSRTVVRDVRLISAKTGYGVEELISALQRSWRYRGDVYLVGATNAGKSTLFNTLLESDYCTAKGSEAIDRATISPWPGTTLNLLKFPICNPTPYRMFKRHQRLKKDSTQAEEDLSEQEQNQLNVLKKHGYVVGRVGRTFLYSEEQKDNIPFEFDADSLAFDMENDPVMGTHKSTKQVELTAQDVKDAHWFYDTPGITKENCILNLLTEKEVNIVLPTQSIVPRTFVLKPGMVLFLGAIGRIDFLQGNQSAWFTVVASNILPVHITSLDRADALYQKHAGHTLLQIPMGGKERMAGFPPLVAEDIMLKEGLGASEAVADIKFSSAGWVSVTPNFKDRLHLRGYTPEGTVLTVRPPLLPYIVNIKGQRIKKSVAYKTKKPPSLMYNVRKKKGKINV
inactive: ibrutinib -0.024 | [1] -0.025 | ralimetinib 0.002 | [2] 0.034 | [3] 0.005 | [4] -0.064 | [5] -0.02 | [6] 0.002 | [7] -0.001 | [8] 0.02 | vemurafenib 0.041 | [9] -0.009 | barasertib 0.043 | [10] 0.029 | volasertib -0.024 | [11] -0.083 | [12] -0.229 | [13] 0.028 | saracatinib 0.016 | sotrastaurin 0.037

MVB12A (UniProt Q96EY5)
inactive: ibrutinib 0.049 | [1] 0.009 | ralimetinib -0.008 | [2] 0.001 | [3] -0.003 | [4] -0.015 | [5] 0.033 | [6] -0.015 | [7] 0.043 | [8] 0.02 | vemurafenib -0.017 | [9] 0.005 | barasertib -0.04 | [10] 0.094 | volasertib -0.001 | [11] 0.03 | [12] 0.009 | [13] -0.001 | saracatinib 0.015 | sotrastaurin 0.01

NPTN (UniProt Q9Y639)
Sequence of UniProt Q9Y639 (Q9Y639 whole entry, looked up): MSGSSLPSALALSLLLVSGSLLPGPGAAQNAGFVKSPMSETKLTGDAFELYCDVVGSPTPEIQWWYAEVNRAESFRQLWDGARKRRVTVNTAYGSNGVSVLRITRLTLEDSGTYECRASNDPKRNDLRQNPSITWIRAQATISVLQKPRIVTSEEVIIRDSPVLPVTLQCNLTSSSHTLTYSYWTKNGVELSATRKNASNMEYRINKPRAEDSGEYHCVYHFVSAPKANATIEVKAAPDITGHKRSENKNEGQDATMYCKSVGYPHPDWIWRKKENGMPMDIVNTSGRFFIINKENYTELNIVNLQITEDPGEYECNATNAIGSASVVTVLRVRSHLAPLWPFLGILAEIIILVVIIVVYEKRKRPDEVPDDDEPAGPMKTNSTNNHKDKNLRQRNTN
inactive: ibrutinib 0.069 | [1] 0.026 | ralimetinib 0.042 | [2] -0.009 | [3] 0.007 | [4] -0.02 | [5] -0.015 | [6] 0.038 | [7] 0.004 | [8] -0.046 | vemurafenib -0.028 | [9] -0.042 | barasertib 0.007 | [10] 0.032 | volasertib -0.038 | [11] -0.017 | [12] -0.019 | [13] 0.052 | saracatinib 0.02 | sotrastaurin -0.016

NFATC2 (UniProt Q13469)
Sequence of UniProt Q13469 (Q13469 whole entry, looked up): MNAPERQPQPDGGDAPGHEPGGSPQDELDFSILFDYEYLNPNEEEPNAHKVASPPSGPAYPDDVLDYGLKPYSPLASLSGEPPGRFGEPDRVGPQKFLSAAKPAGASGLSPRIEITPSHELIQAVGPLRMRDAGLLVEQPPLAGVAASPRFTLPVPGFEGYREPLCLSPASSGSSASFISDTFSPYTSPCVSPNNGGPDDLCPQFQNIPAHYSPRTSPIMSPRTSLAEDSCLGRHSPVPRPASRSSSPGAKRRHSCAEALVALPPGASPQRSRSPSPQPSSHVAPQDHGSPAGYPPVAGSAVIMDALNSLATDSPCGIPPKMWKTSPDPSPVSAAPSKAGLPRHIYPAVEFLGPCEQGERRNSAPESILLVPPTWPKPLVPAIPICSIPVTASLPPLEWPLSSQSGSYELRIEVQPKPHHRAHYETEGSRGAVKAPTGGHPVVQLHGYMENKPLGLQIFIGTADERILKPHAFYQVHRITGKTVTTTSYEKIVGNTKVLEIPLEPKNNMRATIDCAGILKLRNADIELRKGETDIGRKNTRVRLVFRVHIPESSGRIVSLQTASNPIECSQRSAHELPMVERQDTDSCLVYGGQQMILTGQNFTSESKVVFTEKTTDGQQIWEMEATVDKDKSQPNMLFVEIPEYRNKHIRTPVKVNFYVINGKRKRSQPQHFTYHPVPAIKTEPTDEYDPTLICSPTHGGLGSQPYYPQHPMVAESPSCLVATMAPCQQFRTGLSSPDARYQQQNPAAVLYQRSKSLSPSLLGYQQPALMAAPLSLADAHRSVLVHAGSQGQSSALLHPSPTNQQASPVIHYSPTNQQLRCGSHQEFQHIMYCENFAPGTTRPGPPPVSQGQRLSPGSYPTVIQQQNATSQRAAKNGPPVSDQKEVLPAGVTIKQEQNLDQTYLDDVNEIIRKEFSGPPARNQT
inactive: ibrutinib 0.012 | [1] 0.039 | ralimetinib -0.022 | [2] -0.061 | [3] 0.026 | [4] 0.004 | [5] -0.018 | [6] -0.026 | [7] 0.033 | [8] -0.031 | vemurafenib -0.029 | [9] 0.032 | barasertib 0.011 | [10] 0.03 | volasertib -0.069 | [11] -0.006 | [12] 0.011 | [13] -0.002 | saracatinib 0.014 | sotrastaurin -0.016

OGFR (UniProt Q9NZT2)
inactive: ibrutinib -0.012 | [1] 0.02 | ralimetinib 0.007 | [2] -0.011 | [3] -0.008 | [4] 0.001 | [5] -0.016 | [6] -0.027 | [7] -0.003 | [8] 0.002 | vemurafenib -0.033 | [9] 0.025 | barasertib 0.003 | [10] -0.012 | volasertib -0.067 | [11] 0.004 | [12] 0.12 | [13] -0.039 | saracatinib 0.022 | sotrastaurin 0.053
